ugtP null kill – growth inhibition of S. aureus ugtP deletion strain; S. aureus RN4220 ugtP deletion, OD600 growth, 16 h; hit rate 0.54% among 330,000; growth inhibition, % (concentration not given with the values); in the data active = growth inhibition above about 68%;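 also: plate controls were untreated wells for no effect and antibiotic for full effect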
BJeLR viability – BJeLR cell viability loss; BJeLR (HRASV12) viability, CellTiter-Glo ATP luminescence, 48 h; inhibition, % (test concentration not listed); hit rate 0.17% among 300,000; in the data active = inhibition above about 50%
PrPC TRFRET – inhibitors of human cell surface prion protein PrPC; hit rate 0.43% among 370,000; P04156; TR-FRET read-out; AID 720596; inhibition, % at 13.8 µM; in the data active = inhibition above about 24%; also: 0% = median of the test wells and 100% = reference compound wells
RN4220 kill – kills Staphylococcus aureus RN4220; AID 1259311; inhibition, % (test concentration not listed); S. aureus RN4220 growth, OD600, 16 h; hit rate 0.33% among 330,000; in the data active = inhibition above about 85%;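 also: plate controls were untreated cells for no effect and reference antibiotic for full effect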
* marks the source's active call; other numbers are inactive results; . = no result given; ! = a repeat was not active. A selection: hits, their analogues and other compounds. The true share with any hit is near 0.95%.

SMILES | ugtP null kill | BJeLR viability | PrPC TRFRET | RN4220 kill
COC(=O)C1=C(c2ccc(OC)c(OC)c2)CC2CCC1N2C(=O)N1CCCCC1 (configuration not stated) | -1 | . | . | 6
Cc1ccc(C=NNC(=O)c2nnn(-c3nonc3N)c2CSc2ccc(Cl)cc2)cc1 | 19 | . | . | 3
CC(=NNc1nc(C)cc(-c2ccccc2)n1)c1ccc(O)cc1 | -9 | . | . | 5
CCC(=O)N1N=C(c2cccs2)CC1c1ccc(C)cc1 (configuration not stated) | -1 | 11 | 0 | 2
CCOc1[nH]c(N=Cc2ccco2)c(C#N)c1C#N | -10 | . | . | -26
C=CCn1c(-c2ccc(S(=O)(=O)N3CCOCC3)cc2)csc1=Nc1ccccc1 | -3 | 8 | 0 | 8
CC1CCC(C(C)C)C(OC(=O)Cn2c(-c3ccc(Cl)cc3)[n+](C)c3ccccc32)C1 (configuration not stated) | 100* | 21 | 8 | 100*
CNC(=S)N/N=C/c1ccc(-c2ccc(C(=O)O)cc2)o1 | . | 52* | -7 | .
Cc1ccc(/C=C2\SC(=S)N(CC3CCCO3)C2=O)o1 (configuration not stated) | 5 | 86* | 2 | 2
CCCOC(=O)c1ccc(Oc2cn[nH]c2-c2ccc(OCC)cc2O)cc1 | 0 | -11 | -5 | -14
CCCCN(CCCC)S(=O)(=O)c1ccc(C(=O)Nc2nnc(CSC)o2)cc1 | 99* | 7 | 3 | 112*
Fc1ccc(CON=CC2=C(Cl)c3ccccc3CC2)cc1 | 99* | . | . | 10
CCn1nc(C)cc1C(=O)Sc1ccc(Cl)cc1Cl | 96* | -4 | 6 | 24
COC(=O)C1=C(c2cccc(OCc3ccccc3)c2)CC2CCC1N2C(=O)NCCCOC(C)C (configuration not stated) | 18 | . | . | 5
CON/C=C(\C=Nc1ccccc1)c1ncc(C(F)(F)F)cc1Cl | 96* | -14 | -3 | -1
CC(=NNC(=O)c1ccccc1F)c1ccccn1 | -2 | . | . | 9
O=C(/C=C/c1ccco1)NC(=S)Nc1ccccc1N1CCOCC1 | 98* | -4 | -8 | 3
O=c1ccsn1Cc1ccccc1 | 88* | 2 | -4 | 4
FC(F)(F)c1nnc2c(Sc3ccccc3)nc3ccc(Cl)cc3n12 | 10 | 62* | -7 | 6
CC(C)(C)OC(=O)NN=C(c1ccc(O)cc1)c1ccc(O)cc1 | 99* | -5 | 1 | 99*
Cc1[nH]n(-c2ccc(Br)cc2)c(=O)c1C=NNC(=O)c1ccccc1 | 97* | . | . | 94*
COc1ccc(/C=C\C(=O)c2c(O)ccc3c(C)cc(=O)oc23)cc1 | 87* | 5 | -1 | -7
COc1n[nH]c(C(=O)Nc2cc(Cl)ccc2Cl)c1[N+](=O)[O-] | 88* | 10 | 8 | 90*
COc1ccc(Nc2nc(-c3ccccc3)nc3ccccc23)cc1 | 95* | 1 | 20 | 8
Cc1cc(C)c(S(=O)(=O)NCCn2c(C)cc3ccccc32)c(C)c1 | -12 | -3 | 20 | -3
SMILES | ugtP null kill | BJeLR viability | PrPC TRFRET | RN4220 kill
CSCc1nc2scc(-c3ccccc3)c2c(=O)[nH]1 | 13 | 7 | -7 | 4
CC(=O)OCC1=C(C(=O)O)N2C(=O)C(NC(=O)CC(C)c3ccccc3)C2SC1 (configuration not stated) | 94* | . | -8 | 100*
COc1cc(C=CC(=O)OC2C(CO)OC(OCCc3ccc(O)c(OC)c3)C(O)C2OC2OC(C)C(O)C(O)C2O)ccc1O (configuration not stated) | -3 | . | . | 1
COCCCNC(=O)c1ccccc1Oc1ccccc1 | -2 | 6 | -7 | 1
COc1cc(CCc2ccccc2)c(C(=O)O)c(O)c1C/C=C(/C)CCC=C(C)C | 100* | . | 0 | 88*
CN1C/C(=C/c2ccncc2)C(=O)/C(=C/c2ccncc2)C1 | 3 | 72* | -13 | -1
CC(c1ccccc1)N1C(=O)c2ccc(C(=O)Nc3ccc(Br)cc3C(=O)O)cc2C1=O (configuration not stated) | 92* | -4 | -3 | 100*

Bioassay records deposited in PubChem BioAssay by several laboratories.
